Screening results (PubChem)
PostGolgi ctrl – yeast control strain growth, post-Golgi counter-screen; efflux-deficient yeast background strain, growth absorbance A615, 16 h; inhibition, % at 10 µM; hit rate 5% among 98,000
CYP2C9 inh – human CYP2C9 inhibition | P11712 | CYP2C9 Supersomes, luciferin-H conversion, luminescence | inhibition, % at 5 µM | hit rate 20% among 96,000;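 active = blocking of liver enzyme CYP2C9 beyond about 50% at 5 µM, limit read from the data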
Target sequence (P11712 whole entry, looked up): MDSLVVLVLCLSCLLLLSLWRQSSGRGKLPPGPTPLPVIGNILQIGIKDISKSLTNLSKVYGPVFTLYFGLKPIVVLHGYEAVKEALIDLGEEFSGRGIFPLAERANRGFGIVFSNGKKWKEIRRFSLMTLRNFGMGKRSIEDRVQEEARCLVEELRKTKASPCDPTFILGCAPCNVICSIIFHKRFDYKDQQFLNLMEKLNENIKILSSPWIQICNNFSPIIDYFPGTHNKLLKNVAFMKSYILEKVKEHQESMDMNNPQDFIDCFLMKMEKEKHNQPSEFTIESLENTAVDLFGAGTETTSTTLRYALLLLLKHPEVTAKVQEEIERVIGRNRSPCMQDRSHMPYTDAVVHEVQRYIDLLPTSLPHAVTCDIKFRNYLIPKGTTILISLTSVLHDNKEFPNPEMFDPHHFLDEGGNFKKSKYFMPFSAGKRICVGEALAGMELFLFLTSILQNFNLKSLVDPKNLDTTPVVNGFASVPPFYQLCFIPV
CYP2C9 activ – CYP2C9 (human) activation. P11712. recombinant CYP2C9, luciferin-H conversion, luminescence; hits give high values; factor 1 = untreated enzyme, 0 = blocked. activation factor at 5 µM. hit rate 1.4% among 96,000. AID 1024;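 active = activation factor of 2 or more for CYP2C9 at a 5 µM dose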;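 also: 0 = sulfaphenazole-blocked wells and 1 = vehicle-only wells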
CYP2C19 inh – inhibitors of human CYP2C19 | inhibition, % at 5 µM | CYP2C19 Supersomes, luciferin-H EGE luminescence, 30 min | hit rate 21% among 96,000 | P33261 | AID 778;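 active = CYP2C19 inhibition above a set limit at 5 µM in the primary screen, cut at about 50% in these data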;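 also: plate controls were negative control wells for no effect and 2.5 mM tranylcypromine positive control for full effect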
PostGolgi yeast – growth inhibition of a yeast mutant, post-Golgi transport screen; post-Golgi transport phenotypic cell assay; inhibition, % at 10 µM; hit rate 0.9% among 98,000;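 also: yeast cells grown in 1536-well plates; yeast grown about 18 h at 30C before absorbance read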
CYP2C19 act – activators of human cytochrome P450 2C19 | recombinant CYP2C19, luciferin-H EGE luminescence; hits give high values; 0 = fully inhibited enzyme, 1 = untreated enzyme | activation factor at 5 µM | 96,000 tested, under 10 active;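 active = activation factor of at least 2 at 5 µM in the primary screen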;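 also: 0 = wells with 2.5 mM tranylcypromine and 1 = vehicle-only wells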
An asterisk follows results filed as active; nt = no result shown. Shown are actives, neighbours in structure and some others; about 32% of the full set was active somewhere. Rule as the data show it, unless noted: active = inhibition above about 30%; inactive = the rest.

SMILES	PostGolgi ctrl	CYP2C9 inh	CYP2C9 activ	CYP2C19 inh	PostGolgi yeast	CYP2C19 act
CC1=C(C(=O)OCc2ccccc2)C(c2ccco2)C2=C(CC(C)(C)CC2=O)N1 (configuration not stated)	10	67*	0.3	63*	-4	0.4
COc1ccc(-c2noc(-c3ccc(Br)o3)n2)cc1OC	2	-8	1.1	4	-4	1
CSc1ccccc1NC(=O)Nc1ccccc1	10	30	0.7	58*	-1	0.4
Cc1ccc(-c2cc(-c3ccccc3)c(C#N)c(N)n2)o1	10	7	0.9	33	5	0.7
COc1ccccc1-c1nnc(SCC(=O)Nc2ccc(S(N)(=O)=O)cc2)n1C	13	76*	0.2	38	4	0.6
O=C(CCC(=O)N1CCN(c2ccccn2)CC1)Nc1nnc(C2CCCCC2)s1	7	10	0.9	16	-4	0.8
CCOC(=O)c1[nH]c2ccc(OC)cc2c1N=CN(C)C	4	11	0.9	7	-7	0.9
CCCCn1nnnc1SCC(=O)NNC(=O)C1CCCCC1	-4	6	0.9	10	2	0.9
CCOC(=O)C1=NN(C(=O)Nc2ccc(OC)cc2)C2C(=O)N(c3cccc(C(F)(F)F)c3)C(=O)C12 (configuration not stated)	11	-6	1.1	6	2	0.9
Cc1cccc(NC(=O)c2ccc(NS(=O)(=O)c3c(C)noc3C)cc2)c1	-2	40	0.6	4	20	1
O=C(NCCc1ccccc1)c1noc2c1CCCCC2	20	18	0.8	20	1	0.8
COc1ccc(C2C3=C(N=C4SCC(=O)N42)c2ccccc2CC3)cc1 (configuration not stated)	19	91*	0.1	95*	13	0
CCCC(=O)Nc1nnc(SCC(=O)NCc2cccs2)s1	-1	3	1	17	1	0.8
Cn1cccc1Cc1nnc(SCC(=O)Nc2cccc(F)c2)n1-c1ccc(F)cc1	14	22	0.8	29	-2	0.7
COc1ccccc1NC(=S)NC(=O)CCCOc1ccc(Cl)cc1Cl	8	34	0.7	13	-1	0.9
O=C(CSCCO)N1CCc2ccccc21	5	-49	1.5	16	2	0.8
CCN(CC)S(=O)(=O)c1ccc(-c2nnc(SCC(=O)Nc3ccc4c(c3)OCO4)o2)cc1	6	72*	0.3	28	-6	0.7
O=C(NN1c2ccccc2CCc2ccccc21)c1ccccc1Br	16	20	0.8	26	-5	0.7
CCOc1c(OC)ccc2c3c(c(=O)oc12)CCCC3	18	-163	2.6*	76*	2	0.2
COCc1cc(C)nc(N)c1C#N	12	-9	1.1	-25	-8	1.3
O=C(O)C1Cc2ccccc2CN1S(=O)(=O)c1ccc2ccccc2c1 (configuration not stated)	-2	8	0.9	4	8	1
O=C(c1ccc(COc2ccc(Cl)cc2)o1)N1CCN(Cc2ccc3c(c2)OCO3)CC1	52*	62*	0.4	16	nt	0.8
CCc1ccc2oc(-c3cc(N)ccc3O)nc2c1	53*	32	0.7	44	22	0.6
O=C(Cc1ccccc1)NCCCc1ccccc1	-3	36	0.6	68*	-5	0.3
C=CCOC(=O)c1[nH]c2c(c1C)C(=O)CC(c1ccco1)C2 (configuration not stated)	8	80*	0.2	96*	1	0
SMILES	PostGolgi ctrl	CYP2C9 inh	CYP2C9 activ	CYP2C19 inh	PostGolgi yeast	CYP2C19 act
CC(C)OC(=O)C(CC(=O)O)NCc1ccccc1 (configuration not stated)	0	6	0.9	-3	3	1
c1ccc(-c2nc(-c3ccncc3)no2)cc1	10	23	0.8	94*	4	0.1
Cc1ccc(S(=O)(=O)CCc2nc3ccccc3s2)cc1C	-2	29	0.7	58*	-7	0.4
CS(=O)(=O)N(CC(=O)N1CCN(c2ccccc2)CC1)c1cccc(Br)c1	-1	-179	2.8*	64*	1	0.4
CCOCCCNC(=O)C(c1ccc(Cl)cc1)N1CCC2(CC1)OCCO2 (configuration not stated)	1	-9	1.1	59*	-4	0.4
O=S(=O)(c1ccc(Br)s1)n1cccn1	8	-52	1.5	7	-7	0.9
Cc1cc(C)c(C(=O)CSc2nnc(-c3cccnc3)n2C)c(C)c1	2	2	1	4	24	1
Cc1c(Cl)cccc1NC(=O)CSc1ncnc2c1cnn2CCc1ccccc1	14	89*	0.1	63*	27	0.4
Cc1ccc(O)c(C(=O)CC(=O)c2cccc(F)c2)c1	34*	8	0.9	4	8	1
N#Cc1nc(COc2ccccc2)oc1N1CCN(Cc2ccccc2)CC1	6	93*	0.1	78*	-5	0.2
COc1ccc2[nH]c(=O)c(CN(C(=O)C3CCCO3)c3cccc(C)c3)cc2c1 (configuration not stated)	nt	9	0.9	10	nt	0.9
CC1CC(C)CN(CC(C)(C)NS(=O)(=O)c2ccccc2)C1 (configuration not stated)	-4	48	0.5	79*	15	0.2
CCOc1ccccc1N(C)C(=O)C1CCN(S(=O)(=O)c2cccc3nonc23)CC1	3	94*	0.1	85*	2	0.2
COC(=O)c1cc(NC2c3ccccc3C(=O)N2Cc2ccco2)cc(C(=O)OC)c1 (configuration not stated)	1	31	0.7	77*	0	0.2
CCN(CC)S(=O)(=O)c1c(Br)cc(C)cc1Br	6	-154	2.5*	41	-5	0.6
CC(C)COC(=O)c1cc(-c2ccc(/C=N/n3cnnc3)o2)ccc1Cl	36*	38	0.6	23	5	0.8
CC(=NCCCn1ccnc1)c1c(O)n(Cc2ccccc2)c(=O)[nH]c1=O	9	78*	0.2	44	10	0.6
CNS(=O)(=O)c1ccc(NC(=O)c2nc3nc(C)cc(C(F)F)n3n2)cc1	-8	-26	1.3	3	-7	1
CC1CCOC2(O1)C(=O)N(CN1CCN(c3cccc(Cl)c3)CC1)c1ccccc12 (configuration not stated)	7	5	1	11	13	0.9
O=C(NC1CCCCC1)c1cccc(S(=O)(=O)N2CCOCC2)c1	-5	-2	1	-11	7	1.1
O=C(c1ccccc1S(=O)(=O)NCc1ccccc1)N1CCCC1	-4	66*	0.3	90*	-3	0.1
COC(=O)c1ccc(NC(=O)CSCC(=O)OCC(=O)c2ccc(Br)cc2)cc1	4	28	0.7	20	1	0.8
Cc1ccc2nc(SCCC(=O)O)cc(C)c2c1	12	9	0.9	1	0	1
O=C(C1CCCN(S(=O)(=O)c2cnc[nH]2)C1)N(CCc1ccccc1)Cc1ccccc1 (configuration not stated)	-6	47	0.5	74*	-11	0.3
COc1ccc(C2=NN(C(=O)CSc3cn(C)c4ccccc34)C(c3ccc(OC)cc3)C2)cc1 (configuration not stated)	24	62*	0.4	50*	-19	0.5
